What all share (assay): NCI-60 one-dose screen, 48 h (100 = growth as untreated, 0 = no growth, -100 = all killed)
Common to all, as to conditions: 10 µM unless noted

Test [1] concerns DU-145 prostate.
Test [2] concerns K-562 leukemia.
The test system of test [3] is MALME-3M melanoma.
Test [4] relates to MDA-MB-231 breast.
Test [5] relates to RXF 393 renal.
Test [6] relates to SF-268 CNS.
In test [7] the test system is SF-295 CNS.
The subject of test [8] is SF-539 CNS.
The test system of test [9] is UACC-257 melanoma.
Test [10] deals with HCT-15 colon.
Test [11] relates to HT29 colon.
Test [12] deals with SNB-75 CNS.
Test [13] relates to SNB-19 CNS.
Test [14] concerns U251 CNS.
In test [15] the test system is SK-MEL-5 melanoma.
Test [16] relates to UACC-62 melanoma.
Test [17] concerns LOX IMVI melanoma.
Test [18] deals with SK-MEL-28 melanoma.
Test [19] deals with PC-3 prostate.

Structures are written as SMILES. This is part of a sample that, as a whole, favours compounds with a hit. Of some 83,000 tested, about 20% had one in any assay.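 Cells were grown in 96-well plates and exposed to the test compound at a single concentration for 48 hours; results are reported as percent growth, with values below 10 considered active.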 A number with no mark means an inactive call. Calls of active or inactive are those of the source.

Consider `CSc1nc2ccccc2cc1/C=[N+](\[O-])c1ccccc1`, for which the growth in test [1] is 87.7%; in test [2], 15.1%; in test [3], 46.1%; in test [4], 46.5%; in test [5], 83.8%; in test [6], 56.6%. Further, the growth in test [7] was 86.7%; in test [8], 19.7%; in test [9], 90%; in test [10], 18.7%; in test [11], 80.2%; in test [12] it was 67.3%. The growth in test [13] is 72.9%; in [14], 46.2%; in test [15], 52.5%; in test [16], 51.5%; in test [17] it was 38.1%; in [18], 93.8%.

Consider `COC(CC(F)F)c1cn(S(=O)(=O)c2ccc(C)cc2)c2ccccc12` (stereo not given), for which the growth is 21.3% in test [1]; 14.5% in test [2]; 50.9% in [3]; 38.2% in test [4]; 39.4% in test [5]; 42% in test [6]. In addition, the growth was 15% in test [7]; 15.7% in [8]; 37.1% in [9]; 20% in test [10]; 4.89% (active) in test [11]; 18.6% in test [12]. The growth in [13] is 29.2%; in [14], 19.6%; in [19], 21.3%; in test [15] it was 34.1%; in test [16], 32.1%; in test [17] it was 40.7%. The growth in test [18] was 44.7%.

Consider `CN(c1cc2ncc(=O)[nH]c2cc1NC(N)=NCc1ccc(Cl)cc1)C1CCCCC1`, for which the growth in test [1] was 71.7%; in test [2] it was 2.83% (active); in [3], 29.9%; in test [4], 19.9%; in test [5], 37.1%; in test [6], 67.9%. For the same compound, the growth was 95.8% in test [7]; 66.4% in [8]; 106% in [9]; 99.9% in test [10]; 22.7% in test [11]; 58.2% in test [12]. In addition, the growth in test [13] was 63.5%; in [14] it was -4.07% (active); in test [19] it was 64.3%; in test [15], 71.5%; in [16], 72.3%; in [17], -45.6% (active). Moreover, the growth in test [18] is 52.8%.

`CC(C)c1ccc(Cc2cnc(NC(=O)c3cc(Br)cs3)s2)cc1`: the growth is 38.5% in test [1]; 18.2% in test [2]; 31.1% in [3]; 55.8% in test [4]; -5.08% (active) in [5]; 48.2% in test [6]. For the same compound, the growth was 9.99% (active) in test [7]; 4.75% (active) in test [8]; 53.4% in [9]; 21.6% in test [10]; 7.43% (active) in [11]; -3.65% (active) in test [12]. In addition, the growth in test [13] is 42.9%; in test [14] it was 18.6%; in test [19] it was 26.7%; in [15] it was 10.1%; in [17] it was 41.3%; in test [18], 53.5%.

For `O=c1scc(-c2ccc(C(F)(F)F)cc2)s1`, the growth in [1] is 110%; in test [2], 99.9%; in [3], 115%; in [4] it was 104%; in test [5], 87.4%; in [6], 100%. In addition, the growth in [7] was 85.6%; in test [8], 111%; in [9], 82.9%; in test [10], 93.4%; in test [11], 89.4%; in test [12] it was 63.5%. Further, the growth was 95.2% in test [14]; 87.8% in test [19]; 97% in test [15]; 84.1% in test [16]; 103% in test [17]; 102% in [18].

Regarding `CC(C)COc1nc2c(c(=O)n(C)c(=O)n2C)n1C`, the growth in test [1] is 111%; in test [2], 98%; in test [3] it was 121%; in test [4], 108%; in test [5] it was 126%; in test [6], 98.5%. In addition, the growth is 112% in test [7]; 91.8% in test [8]; 67.2% in test [9]; 97% in [10]; 99.8% in [11]; 82.4% in test [12]. Also, the growth in test [13] was 99.9%; in test [14] it was 101%; in test [19], 102%; in test [15], 86.7%; in [16] it was 93.8%; in test [17] it was 105%. Also, in test [18], the growth is 106%.

Turning to `O=c1c2cnn(-c3ccccc3)c2n2c(CN3CCOCC3)nnc2n1-c1ccccc1`, the growth in test [1] is 105%; in test [2] it was 88.2%; in test [3] it was 124%; in test [4] it was 106%; in [5], 119%; in [6] it was 104%. For the same compound, the growth in [7] is 98.6%; in [8] it was 99.2%; in test [9] it was 101%; in [10], 101%; in [11] it was 74.9%; in test [12] it was 98%. For the same compound, the growth in [13] is 106%; in test [14], 89.4%; in test [15], 102%; in test [16], 98%; in test [17] it was 96.9%; in [18] it was 107%.

Regarding `N#CSc1c[nH]c2cccc(/C=C/C(=O)/C=C(/C=C/c3cccc4[nH]cc(SC#N)c34)OB(F)F)c12`, the growth in [1] was -69.4% (active); in test [2], -14.8% (active); in test [3], -52.8% (active); in test [4], -42.3% (active); in [5], -77.6% (active); in test [6] it was 8.33% (active). Also, the growth in test [7] is -4.04% (active); in [8] it was -8.18% (active); in test [9] it was -50.6% (active); in test [10], -73.6% (active); in test [11] it was -74.5% (active); in test [12], -31.5% (active). Besides, the growth in test [13] was 19.1%; in test [14] it was -83.3% (active); in test [19], -19.6% (active); in test [15] it was -74.1% (active); in [16] it was -50.5% (active); in test [17], -85.4% (active). Besides, the growth in test [18] was -47.9% (active).

`CSc1nc2ccccc2cc1/C=C1/C=C(c2ccccc2)NC1=O`: the growth in [1] was 93.2%; in test [2] it was 35.7%; in test [3], 86.9%; in test [4], 86.6%; in [5], 84.6%; in [6] it was 87.2%. Moreover, the growth was 67% in test [7]; 96.4% in test [8]; 86.8% in test [9]; 41.3% in test [10]; 38.9% in test [11]; 79.3% in test [12]. Moreover, the growth is 80.1% in [13]; 78.8% in test [14]; 70.4% in test [19]; 82.3% in test [15]; 64% in test [16]; 74.4% in [17]. Also, in test [18], the growth is 92.6%.

For the compound `CC(=O)Oc1ccc(/C(=C(\C)c2ccc(Cl)cc2)c2ccc(OCCN3CCCCC3)cc2)cc1`, the growth in test [1] was 61.9%; in test [2] it was -47% (active); in test [3] it was -6.44% (active); in test [4], 50.8%; in test [5] it was 29.3%; in test [6] it was 58.6%. Besides, the growth in test [7] is 9.07% (active); in test [8], 28.2%; in [9], -34.9% (active); in [10], -16.3% (active); in [11] it was -25.9% (active); in test [12], 41.7%. In addition, the growth in test [13] was 42.2%; in [14] it was 18.3%; in [19] it was 28.1%; in test [15] it was 37.1%; in test [16] it was 42.8%; in test [17] it was -65% (active). Besides, the growth in [18] is -48.5% (active).

With `CNC(=O)c1[nH]cc(-c2ccc(OC)cc2)c1-c1cc(OC)c2c(c1OC)OCO2`, the growth is 110% in test [1]; 105% in test [2]; 95% in test [3]; 100% in [4]; 97.5% in [5]; 101% in test [6]. The growth in test [7] is 97.6%; in test [8], 103%; in test [9], 104%; in [10] it was 97.1%; in [11], 108%; in test [12] it was 66.9%. The growth in test [13] is 93.9%; in [14] it was 98.4%; in test [19] it was 92.1%; in test [15] it was 100%; in test [16] it was 90%; in test [17] it was 96.5%. Also, in test [18], the growth was 101%.

For the origin of these results see PubChem BioAssay (NCI).
